Reference: PMC6792352, “Limited Chemical Structural Diversity Found to Modulate Thyroid Hormone Receptor in the Tox21 Chemical Library” (Environmental Health Perspectives, 2019)
Where a name gives a salt, the structure may show the parent alone. Read-outs that look alike come from different tables or passages of the source.

Tested on: thyroid hormone receptor (endogenous TRα and TRβ)
Parameters: species or system GH3-TRE-Luc (rat pituitary); GH3-TRE-Luc luciferase reporter, antagonist mode against 1 nM T3, loss of signal, qHTS
[1] = read-out: Average AC50 (uM) GH3-TRE-Antag, antagonist mode, 1 nM T3, no GH3 cytotoxicity hit

Row | SMILES | AC50 [1] [µM] | AC50 (read-out: Average AC50 (uM) GH3-TRE-Antag, antagonist mode, 1 nM T3, no GH3 cytotoxicity hit, Average AC50 (uM) GH3-TRE-Antag, 24 h) [µM]
1 | CC(=O)O[C@H]1CC[C@@]2(C)C(=CC[C@@H]3[C@@H]2CC[C@]2(C)C(c4cccnc4)=CC[C@@H]32)C1 [Abiraterone acetate] | 50 | –
2 | NC(=O)N(O)[C@@H]1C=C[C@H](Oc2cccc(Oc3ccc(F)cc3)c2)C1 [CJ-013790] | 81.3 | –
3 | CCCCCCn1cc[n+](C)c1 [1-Hexyl-3-methylimidazolium chloride] | – | 65.3
4 | Cc1cc(Nc2ccccc2C(=O)O)ccc1Cl [2-[(4-Chloro-3-methylphenyl)amino]benzoic acid] | 16.1 | –
5 | CCCCC(C#N)(Cn1cncn1)c1ccc(Cl)cc1 (stereo not drawn) [Myclobutanil] | 79 | –
6 | CCN(CC)CCOC(=O)[C@H](Cc1cccc2ccccc12)C[C@H]1CCCO1 [Nafronyl oxalate] | 10.7 | –
7 | C#C[C@]1(O)CC[C@H]2[C@@H]3CCc4cc(O)ccc4[C@H]3CC[C@@]21C [17alpha-Ethinylestradiol] | 16.2 | –
8 | CCCCN(CCCC)CCC(O)c1cc2c(Cl)cc(Cl)cc2c2cc(C(F)(F)F)ccc12 (stereo not drawn) [Halofantrine hydrochloride] | 15.6 | –
9 | Oc1c(Cl)ccc(Cl)c1Cl [2,3,6-Trichlorophenol] | > 90 | –
